Measured values taken from PubChem BioAssay (NCATS).
Inconclusive results are not listed. Activity calls are given as the source filed them. Calls come from the whole dose curve; as a rule, active = well fitted curve in the direction sought with a large enough effect; inconclusive = small, poorly fitted or top-dose-only effect, or another doubt; inactive = no such curve, though single readings can be large or run the other way.

Assay: KB-3-1 P-gp reporter qHTS against the NCATS DSHEA and TCM libraries (AID 1919975)
Conditions: KB-3-1 parental cells, CellTiter-Glo luminescence viability, 72 h; series mostly up to 26.1 µM
In short: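 72 h exposure of KB-3-1 cells (DMEM, 10% FBS) to DSHEA/TCM samples, concentration-response; cell viability measured as CellTiter-Glo luminescence after 30 min at room temperature.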

Row | SMILES | outcome
1 | Oc1cc(O)c2c(c1)O[C@@H](c1cc(O)c(O)c(O)c1)[C@H](O)C2 | inactive
2 | O=C(O[C@@H]1Cc2c(O)cc(O)cc2O[C@@H]1c1ccc(O)c(O)c1)c1cc(O)c(O)c(O)c1 | inactive
3 | C=CCc1ccc(OC)c(OC)c1 | inactive
4 | C=C(C)C1CC=C(C)C(O)C1 (stereo unspecified) | inactive
5 | CC1=C2[C@H](/C=C(\C)C(=O)O)CC[C@@H](C)[C@H]2CC1 | inactive
6 | C=C1CC[C@H]2C[C@@H]1C2(C)C | inactive
7 | C=C1C[C@@]23CC[C@H]4[C@@](C)(CCC[C@@]4(C)C(=O)O[C@@H]4O[C@H](CO)[C@@H](O)[C@H](O)[C@H]4O[C@@H]4O[C@H](CO)[C@@H](O)[C@H](O)[C@H]4O)[C@@H]2CC[C@]1(O[C@@H]1O[C@H](CO)[C@@H](O)[C@H](O)[C@H]1O[C@@H]1O[C@H](CO)[C@@H](O)[C@H](O)[C@H]1O)C3 | inactive
8 | CC(C)=CCC[C@](C)(O[C@@H]1O[C@H](CO)[C@@H](O)[C@H](O)[C@H]1O)[C@H]1CC[C@]2(C)[C@@H]1[C@H](O)C[C@@H]1[C@@]3(C)CC[C@H](O)C(C)(C)[C@@H]3[C@@H](O[C@@H]3O[C@H](CO)[C@@H](O)[C@H](O)[C@H]3O)C[C@]12C | inactive
9 | CCCCC/C=C/C/C=C/CCCCCCCC(=O)O | inactive
10 | CCCCCC(=O)O | inactive
11 | CC(C)(O)[C@@H]1CC[C@](C)([C@H]2[C@@H](O)C[C@@]3(C)[C@@H]4C[C@H](O)[C@H]5C(C)(C)[C@@H](O[C@@H]6OC[C@@H](O)[C@H](O)[C@H]6O[C@@H]6O[C@H](CO)[C@@H](O)[C@H](O)[C@H]6O)CC[C@@]56C[C@@]46CC[C@]23C)O1 | inactive
